Structures are written as SMILES. The whole screen tested about 220,000 compounds, of which about 16,000 (7.3%) were called active. Entries that show only a call come without a potency. Inconclusive results (about 25%) are left out. This is one part of a sample in which actives are shown more often than they occur. Calls follow the shape of the dose curve; as a rule, active = well fitted inhibition curve with a large enough effect (not every such curve was filed as active); inconclusive = small, poorly fitted or top-dose-only effect, or another doubt; inactive = no such curve, though single readings can be large or run the other way.
Potency is read from the fitted curve at half-maximal effect.

The target in the test is Aldehyde dehydrogenase 1A1 (Homo sapiens) (UniProt P00352). Description: qHTS Assay for Inhibitors of Aldehyde Dehydrogenase 1 (ALDH1A1). Particulars: Purified ALDH1A1, NADH fluorescence, propionaldehyde substrate; series mostly up to 75.3 µM.
Sequence of Aldehyde dehydrogenase 1A1 (Homo sapiens) (P00352 whole entry, looked up): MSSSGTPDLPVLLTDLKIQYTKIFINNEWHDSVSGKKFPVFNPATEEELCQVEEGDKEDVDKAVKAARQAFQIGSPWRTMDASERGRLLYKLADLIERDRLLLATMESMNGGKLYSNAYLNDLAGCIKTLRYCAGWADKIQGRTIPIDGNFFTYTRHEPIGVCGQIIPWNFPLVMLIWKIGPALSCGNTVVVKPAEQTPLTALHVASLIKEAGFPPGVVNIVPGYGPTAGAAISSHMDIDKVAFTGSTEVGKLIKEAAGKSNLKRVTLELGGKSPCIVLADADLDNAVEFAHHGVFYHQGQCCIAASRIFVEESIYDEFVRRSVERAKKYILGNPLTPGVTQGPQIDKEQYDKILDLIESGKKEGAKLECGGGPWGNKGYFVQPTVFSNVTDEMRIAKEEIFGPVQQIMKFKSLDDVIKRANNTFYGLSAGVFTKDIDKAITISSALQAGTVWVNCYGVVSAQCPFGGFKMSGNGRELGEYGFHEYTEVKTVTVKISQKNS
In the case of `Cc1cccc(NC(=O)CN2C(=O)c3ccccc3C2=O)c1C`, the Potency entry is “inactive”.
In the case of `O=C(N/N=C/c1ccco1)c1ccc(C(=O)N/N=C/c2ccco2)o1` it was “inactive”; in that of `CCOC(=O)c1sc(NC(=O)c2ccncc2)nc1C`, “inactive”.
Under `C=CCOC(=O)NC(c1ccc(F)c(F)c1)C(C(=O)COC)C(=O)OC` (stereo unspecified) stands “inactive”.
Under `COc1cc2c(cc1/C=C1/NC(=O)N(c3ccccc3)C1=O)OCO2` stands 3.98 µM (active); under `c1ccc2cc(OCCN3CCCC3)ccc2c1`, “inactive”.
On to `c1ccc2c(C[n+]3csc4ccccc43)cccc2c1`, for which the Potency was 10 µM (active).
Under `Cn1nc(-c2ccccc2)c(CO)c1Sc1ccccc1` stands “inactive”; under `CCCN(CCC)CCCNC(=O)CNC(=O)c1nn(-c2ccc(OC)cc2)c(=O)c2ccccc12`, “inactive”.
Turning to `C/[N+]([O-])=C\c1ccc([N+](=O)[O-])o1`, the Potency result is “inactive”.
In the case of `COc1cccc(N2C(=O)C3CCCN3C2c2ccc(F)cc2)c1` (stereo unspecified) it was “inactive”; in that of `CCCn1c(SCC(=O)Nc2ccc(C)c(S(=O)(=O)N3CCOCC3)c2)n[nH]c1=O`, “inactive”; in that of `Cc1nn(CC(=O)Nc2ccc3c(c2)OCO3)c(C)c1[N+](=O)[O-]`, “inactive”.
Under `O=c1c2cc3c(=O)n(CC4CCCO4)c(=O)c3cc2c(=O)n1CC1CCCO1` (stereo unspecified) stands 0.316 µM (active); under `CC(=O)Nc1ccccc1NC(=O)c1cc(C)cc(C)c1`, “inactive”; under `OCCC1CN(Cc2ccc3nsnc3c2)CCN1C1CCCC1` (stereo unspecified), “inactive”.
In the case of `CCOC(=O)Cc1csc(NC(=O)CSc2nnc(-c3cccnc3)n2Cc2ccco2)n1` it was “inactive”; in that of `COc1cccc(Cn2c(=O)cnc3cncnc32)c1`, 2.51 µM (active).
With `C1CC1Cc1noc(CN2CCN(CC3CC3)CC2)n1`, the Potency entry was “inactive”.
Under `CCOC(=O)c1cnc(SCc2nc(N)nc(Nc3ccc(OC)cc3)n2)nc1N` stands “inactive”; under `COC(=O)c1ccc(NC(=O)Nc2ccc(C)cc2)cc1`, “inactive”.
Regarding `COc1ccc(/C=N\NC(=O)c2sc(N)nc2C)cc1OC`, the Potency entry was “inactive”.
Consider `CCOC(=O)N1CCN(CC(=O)Nc2cc(C)nn2-c2nc3ccccc3s2)CC1`, for which the Potency was 15.8 µM (active).
In the case of `COc1ccc(C(=O)NNC(=O)c2cc(C)[nH]n2)cc1` it was “inactive”; in that of `N#Cc1c(/N=C/N2CCCC2)oc(-c2ccccc2)c1-c1ccccc1`, 7.94 µM (active); in that of `CCOc1ccc(N2C(=O)Nc3ccccc3C2(O)C(=O)NCc2ccco2)cc1` (stereo unspecified), “inactive”.
In the case of `C=C(C)CNC(=S)Nc1ccc(S(=O)(=O)Nc2cnc3ccccc3n2)cc1` it was “inactive”; in that of `CCOc1ccc(N=Cc2c(O)n(-c3cccc(C)n3)c(=O)c3ccccc23)cc1`, “inactive”.
Under `CCOC(=O)c1ccc(N2C(=O)CC(N3CCN(C(=O)c4ccccc4)CC3)C2=O)cc1` (stereo unspecified) stands 3.55 µM (active); under `O=C(O)Cc1ccc(NCc2ccccc2Cl)cc1`, “inactive”.
For `CCO[C@H]1OC(C(=O)N2CCN(Cc3ccccc3)CC2)=C[C@@H](c2cn(C(C)=O)c3ccccc23)[C@@H]1CCCO`, the Potency entry was “inactive”.
In the case of `Cc1sc2c(c1C)c(=O)n(-c1ccccc1)c(=O)n2CC(=O)NCC1CCCO1` (stereo unspecified) it was “inactive”; in that of `Cc1ccc(C)c(-n2cc(CN3CCN(C(=O)c4ncn[nH]4)CC3)c(-c3ccccc3)n2)c1`, “inactive”; in that of `Cc1ccc(N=C2NC(=O)/C(=C/C=C/c3ccco3)S2)cc1C`, 7.94 µM (active).
In the case of `CC(c1ccco1)N(C(=O)COc1ccccc1[N+](=O)[O-])c1ccccn1` (stereo unspecified) it was “inactive”; in that of `O=C(Nc1ccccc1)N1CCN(C(=O)Nc2ccccc2)CC1`, “inactive”; in that of `Cc1cccc(COc2ccccc2/C=N/Nc2ccc([N+](=O)[O-])cc2)c1`, “inactive”.
In the case of `COC(=O)c1cc(C)sc1NC(=O)CC1Nc2ccccc2NC1=O` (stereo unspecified) it was “inactive”; in that of `O=C(c1cc(=O)c2ccccc2o1)N1CCN(c2ccccc2)CC1`, “inactive”.
Turning to `COc1cc(CN2CCNC(=O)C2CC(=O)NCCc2ncccc2C)cc(OC)c1` (stereo unspecified), the Potency is 23.8 µM (active).
In the case of `N#Cc1ccc(CSc2nnc(-c3ccccn3)n2-c2ccc(Cl)cc2)cc1` it was “inactive”; in that of `Cc1cc(Cl)ccc1NNC(=O)c1snnc1C`, “inactive”.
Under `CN(C)CCCCCN(C)Cc1cc2ccccc2o1` stands “inactive”; under `CCOCC(=O)Nc1ncc(S(=O)(=O)c2ccc([N+](=O)[O-])cc2)s1`, 3.55 µM (active); under `COCC1CCCN(Cc2cn[nH]c2-c2cc3ccccc3o2)C1` (stereo unspecified), “inactive”.
Under `C/C=C(\C)C(=O)NCCN1C2=NC[C@H](Cc3ccc(O)cc3)N2C[C@@H]1Cc1ccc(OC)cc1` stands “inactive”.
For `Cc1ccc2c(Cl)c(C(=O)Nc3nn[nH]n3)sc2c1`, the Potency entry is “inactive”.
In the case of `Cc1ccc(-c2cc(C(=O)N3CCc4ccccc4C3)no2)cc1` it was “inactive”.
In the case of `COc1cccc(Cn2c(=O)c(-c3cc(F)cc(F)c3)nc3cnc(OC)nc32)c1` it was “inactive”; in that of `CC(Sc1nnc2c(n1)C1CCC2(C)C1(C)C)C(=O)Nc1ccccc1` (stereo unspecified), “inactive”; in that of `CCn1c(SCC(=O)Nc2ccc3c(c2)OCCO3)nc2c(c1=O)SC(C)C2` (stereo unspecified), “inactive”.
In the case of `COCCn1c(CN(Cc2ccccc2)Cc2ccccc2)nc2c1c(=O)n(C)c(=O)n2C` it was “inactive”; in that of `Clc1ccc(-c2csc(-c3ccncc3)n2)cc1`, “inactive”.
As to `CC[C@H](C)[C@@H](C(=O)N1CCNCC1)n1cc([C@@H](N)Cc2ccc(O)cc2)nn1`, the Potency result is “inactive”.
In the case of `Cc1nnc(N/N=C/c2ccccn2)[nH]c1=O` it was “inactive”; in that of `Cc1nonc1NC(=O)CSc1nc2ccccc2cc1C#N`, “inactive”; in that of `O=c1[nH]c(CN2CCOCC2)nc2scc(-c3ccccc3)c12`, “inactive”.
With `O=C(Oc1ccc([N+](=O)[O-])cc1)c1ccc(Cl)c(S(=O)(=O)N2CCCCC2)c1`, the Potency is 12.6 µM (active).
Consider `Cc1c(Cl)cnc(NC(=O)COC(=O)c2ccc(S(=O)(=O)NCc3ccco3)cc2)c1Cl`, for which the Potency result is “inactive”.
As for `c1csc(-c2nnc(COc3ccc4c(c3)OCO4)o2)c1`, the Potency result was “inactive”.
In the case of `O=C(Oc1ccccc1)Oc1ccc2c(c1)oc(=O)c1ccccc12` it was 17.8 µM (active); in that of `COc1cc(C(=O)OCc2ccc([N+](=O)[O-])cc2)cc(OC)c1OC`, “inactive”; in that of `COC(=O)c1ccccc1SC1CC(=O)N(c2cccc(C)c2)C1=O` (stereo unspecified), 17.8 µM (active).
Regarding `O=C(NC(=S)Nc1cc(C(F)(F)F)ccc1N1CCOCC1)c1ccc(-c2cccc(Cl)c2)o1`, the Potency entry was “inactive”.
As for `Cc1ccc(S(=O)(=O)/N=S(\C)C(C)C)cc1` (stereo unspecified), the Potency entry is “inactive”.
Under `Cc1cc(NC(=O)CSc2nc3cc(Cl)ccc3c(=O)n2Cc2ccco2)no1` stands “inactive”.

The record behind these values is PubChem BioAssay AID1030 (National Center for Advancing Translational Sciences (NCATS), 2008).
